Inconclusive results are not listed. Calls of active or inactive are those of the source. Calls come from the whole dose curve; as a rule, active = well fitted curve in the direction sought with a large enough effect; inconclusive = small, poorly fitted or top-dose-only effect, or another doubt; inactive = no such curve, though single readings can be large; an effect the other way counts as inactive or inconclusive.
How the values were obtained:
[1] = Cellular Toxicity (caspase-3) N2a (AID 665); settings: N2a cells, luminescence, normalized: DMSO 0%, 10 µM staurosporine 100%; at 92.2 µM (top of the series);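 note: compound exposure lasted 16 h at 37 °C before readout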
In short: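 Mouse N2a neuroblastoma cells (1500/well) were treated with compounds for 16 h at 37 °C, then caspase-3/7 activity was read by Caspase-Glo luminescence after 1 h at room temperature. Data were normalized to DMSO and 10 uM staurosporine; AC50 from Hill fits.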

[2] = Cellular Toxicity (caspase-3) NIH 3T3 (AID 666);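 note: caspase signal read after 16 h compound exposure; 0% = DMSO basal and 100% = 100 µM tamoxifen stimulation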
In short: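 Mouse NIH 3T3 fibroblasts (1000 cells/well) were treated with compound for 16 hr at 37°C in complete medium; caspase-3/7 activity was read by Caspase-Glo luminescence. Normalized to DMSO and 100 uM tamoxifen; AC50 from Hill fits.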

[3] = target: Cytochrome P450 3A4 (Homo sapiens) (UniProt P08684); experiment: qHTS Assay for Inhibitors and Substrates of Cytochrome P450 3A4 (AID 884); note: % is set by controls: 0 for no effect and ±100 for the full control effect; nearly all actives have a fitted effect of over 50% in size
In short: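 20 nM human CYP3A4 with 25 uM Luciferin-PPXE (at KM) in 200 mM KPO4, preincubated 10 min with compound; NADPH regeneration started a 60 min RT reaction. Luciferin detected by luminescence, normalized to 57 uM ketoconazole as full inhibition.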

[4] = MultiTox-Fluor Cytotoxicity Assay - LYMP1-001 - Dead Cells (AID 946);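 note: 0% = DMSO and 100% = tetraoctylammonium bromide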
In short: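 In this qHTS, 15 uM tetraoctylammonium bromide defined 100% and DMSO defined basal activity. Lymphoblastoid cells (LYMP1-001, 2500 per well) received compound for 16 hr at 37 C before a fluorogenic dead-cell substrate readout at 485/520 nm.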

[5] = MultiTox-Fluor Cytotoxicity Assay - LYMP1-001 - Live Cells (AID 947);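 note: 0% = DMSO only and full inhibition = tetraoctylammonium bromide control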
[6] = Cell Viability - LYMP1-002 - Assay at 16 hr (AID 948);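 note: 0% = DMSO alone and full effect = 92 µM tetraoctylammonium bromide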
In short: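 In this qHTS, lymphoblastoid LYMP1-002 cells (human) receive compounds for 16 hr at 37 C. Viability is taken from CellTiter-Glo ATP luminescence, and AC50 derives from standard Hill fits.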

[7] = MultiTox-Fluor Cytotoxicity Assay - LYMP1-002 - Live Cells (AID 955); note: % is set by controls: 0 for no effect and ±100 for the full control effect
In short: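 Human lymphoblastoid LYMP1-002 cells, 2500/well in complete medium, rested 5 hr at 37 C, then exposed to compounds for 16 hr at 37 C. Live-cell protease cleavage of GF-AFC read by fluorescence (Ex/Em 405/510) after 60 min at room temperature; AC50 from Hill fits.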

[8] = MultiTox-Fluor Cytotoxicity Assay - LYMP1-002 - Dead Cells (AID 960);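 note: 0% = DMSO and 100% = tetraoctylammonium bromide; nearly all actives have a fitted effect of over 60% in size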
In short: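 Human lymphoblastoid cells (LYMP1-002), 2500/well in complete medium, were exposed to compounds for 16 hr at 37 C. Dead-cell protease activity was read as bis-AAF-R110 fluorescence (Ex/Em 485/520), normalized to DMSO and 15 uM tetraoctylammonium bromide; AC50 from Hill fits.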

[9] = MultiTox-Fluor Cytotoxicity Assay - LYMP1-003 - Dead Cells (AID 961);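 note: 0% = DMSO and 100% = tetraoctylammonium bromide; nearly all actives have a fitted effect of over 70% in size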
In short: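 Acute toxicity is scored as increased dead-cell protease activity in human lymphoblastoid LYMP1-003 cells after 16 h compound exposure in complete culture medium. Activity is normalized to DMSO basal and 15 uM tetraoctylammonium bromide as full response.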

[10] = Cell Viability - LYMP1-003 - Assay at 24 hr (AID 963);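 note: plate controls were DMSO only for no effect and tetraoctylammonium bromide positive control for full effect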
In short: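 Human lymphoblastoid LYMP1-003 cells (2500/well) were rested 5 hr at 37 C, then exposed to compounds in complete medium for 24 hr at 37 C. Cellular ATP was quantified by CellTiter-Glo luminescence, and AC50 values came from Hill fits of concentration-response data.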

[11] = Cell Viability - LYMP1-003 - Assay at 40 hr (AID 964); note: % is set by controls: 0 for no effect and ±100 for the full control effect; nearly all actives have a fitted effect of over 60% in size
In short: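 Human lymphoblastoid LYMP1-003 cells, 2500/well in complete medium, rested 5 hr at 37 C, then exposed to compounds for 40 hr at 37 C. Viability read as intracellular ATP by CellTiter-Glo luminescence; AC50 from Hill fits of concentration-response data.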

[12] = Cell Viability - LYMP2-003 (AID 965);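 note: cells exposed to compounds for 24 h before reading; 0% = DMSO only and full effect = 92 µM tetraoctylammonium bromide; nearly all actives have a fitted effect of over 50% in size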
In short: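 qHTS, human lymphoblastoid line, 2500 cells/well, complete medium. 24 h drug, 37 C. ATP-based luminescent readout; Hill-fit AC50.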

[13] = Cell Viability - LYMP2-004 (AID 966);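 note: plate controls were DMSO only for no effect and tetraoctylammonium bromide control for full effect; nearly all actives have a fitted effect of over 65% in size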
In short: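 Human lymphoblastoid cells (2500/well) in complete medium were treated with compounds for 24 hr at 37 C, then intracellular ATP was measured by CellTiter-Glo luminescence. AC50 values came from Hill-equation fits of concentration-response data.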

[14] = Cell Viability - LYMP2-005 (AID 967);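 note: plate controls were DMSO only for no effect and 92 µM tetraoctylammonium bromide control for full effect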
In short: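 Luciferase-based ATP quantitation served as the viability measure in human lymphoblastoid LYMP2-005 cells exposed to test compounds for 24 h at 37 C in complete culture medium. Potency (AC50) was obtained by fitting concentration-response curves with the Hill equation.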

[15] = Cell Viability - LYMP2-009 (AID 968);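 note: 0% = DMSO alone and the full-kill end = tetraoctylammonium bromide at 92 µM; nearly all actives have a fitted effect of over 55% in size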
[16] = Cell Viability - LYMP2-011 (AID 969);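 note: 0% = DMSO only and full inhibition = 92 µM tetraoctylammonium bromide; nearly all actives have a fitted effect of over 60% in size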
In short: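 Human lymphoblastoid cells (2500/well) were plated in complete medium, preincubated 5 hr at 37 C, then exposed to compounds for 24 hr at 37 C. Intracellular ATP was read by CellTiter-Glo luminescence, and AC50 came from Hill-equation concentration-response fits.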

[17] = Cell Viability - LYMP2-013 (AID 970);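 note: 0% = DMSO only and full inhibition = tetraoctylammonium bromide control; nearly all actives have a fitted effect of over 55% in size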
In short: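 Human lymphoblastoid cells, 2500/well, were preincubated 5 hr at 37 C, then treated with compounds for 24 hr at 37 C in complete medium. Intracellular ATP was read by CellTiter-Glo luminescence; AC50 from Hill-equation fits of concentration-response data.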

[18] = Cell Viability - LYMP2-015 (AID 971);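 note: 0% = DMSO only and full effect = 92 µM tetraoctylammonium bromide; nearly all actives have a fitted effect of over 55% in size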
In short: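 Human lymphoblastoid cells (2500/well) in complete medium were preincubated 5 hr at 37 C, then compound-treated 24 hr at 37 C. Intracellular ATP was read by CellTiter-Glo luminescence after 30 min at room temperature; AC50 came from Hill-equation concentration-response fits.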

[19] = Cell Viability - LYMP2-017 (AID 972); note: % is set by controls: 0 for no effect and ±100 for the full control effect; nearly all actives have a fitted effect of over 55% in size
In short: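 Human lymphoblastoid cells (2500/well) were seeded in complete medium, held 5 hr at 37 C, then exposed to compounds for 24 hr at 37 C. Intracellular ATP was read by CellTiter-Glo luminescence after 30 min at room temperature, with AC50 values from Hill-equation fits.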

[20] = Cell Viability - LYMP2-019 (AID 973)
In short: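 Human lymphoblastoid cells were seeded at 2500 cells/well, preincubated 5 hr at 37 C, then exposed to compounds for 24 hr at 37 C in complete medium. Intracellular ATP was measured by CellTiter-Glo luminescence; AC50 from Hill fits.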

[21] = Cell Viability - LYMP2-021 (AID 974)
In short: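 Human lymphoblastoid cells (2500/well) were preincubated 5 hr at 37 C, then exposed to compounds for 24 hr at 37 C in complete medium. Intracellular ATP was read by CellTiter-Glo luminescence; AC50 came from Hill-equation fits of concentration-response data.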

[22] = Cell Viability - LYMP2-023 (AID 975)
In short: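 Human lymphoblastoid cells (2500/well) were preincubated 5 hr at 37 C, then exposed to compounds for 24 hr at 37 C in complete medium. Cellular ATP was read by CellTiter-Glo luminescence, and AC50 came from Hill-equation fits.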

Sequence of Cytochrome P450 3A4 (Homo sapiens) (P08684 whole entry, looked up): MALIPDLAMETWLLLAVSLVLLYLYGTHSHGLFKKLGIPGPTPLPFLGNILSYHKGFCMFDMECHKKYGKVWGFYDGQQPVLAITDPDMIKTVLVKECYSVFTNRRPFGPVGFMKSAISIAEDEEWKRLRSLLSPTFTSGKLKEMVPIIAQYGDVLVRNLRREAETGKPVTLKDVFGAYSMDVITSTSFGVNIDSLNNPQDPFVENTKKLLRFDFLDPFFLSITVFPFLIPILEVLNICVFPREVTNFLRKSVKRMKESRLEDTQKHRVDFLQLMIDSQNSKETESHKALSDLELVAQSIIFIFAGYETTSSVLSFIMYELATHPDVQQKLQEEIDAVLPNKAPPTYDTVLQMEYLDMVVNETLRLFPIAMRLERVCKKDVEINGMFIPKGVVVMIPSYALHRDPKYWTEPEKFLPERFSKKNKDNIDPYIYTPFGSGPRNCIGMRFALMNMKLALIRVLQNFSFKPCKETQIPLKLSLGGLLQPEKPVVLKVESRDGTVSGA

Clc1cc(Cl)c(-c2cc(Cl)c(Cl)cc2Cl)cc1Cl
inactive: caspase-3 activation [1] -0.702% | outcome [2] | Potency [3] | Potency [4] | Potency [5] | Potency [6] | outcome [7] | Potency [8] | Potency [9] | Potency [10] | Potency [11] | Potency [12] | Potency [13] | Potency [14] | Potency [15] | Potency [16] | Potency [17] | Potency [18] | Potency [19] | Potency [20] | Potency [21] | Potency [22]

Source: PubChem BioAssay (NCATS)
